A word on the AC50: it is the concentration at which the activity in the assay is half-maximal.

Activity calls are given as the source filed them. How the source made its calls: active means hit-call score of the fitted dose curve at least 0.9, where 1 is the maximum; inactive means score below 0.9.

Read-out in test [1]: Vascular cell adhesion molecule 1 (VCAM1), VCAM1 (gene 7412)
Briefly: BSK_4H_VCAM1: BioMAP Diversity Plus: 4H Assay for Vascular cell adhesion molecule 1 (VCAM1) Biomarker Activity (AID 2283033).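 On outcome: cell-surface VCAM-1 protein measured by ELISA.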 The following applies: primary human endothelial cells (HUVEC); actives raise or lower the signal. The procedure, abridged:
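HUVEC, 24 h post-dose; VCAM-1 by ELISA. Bidirectional curve fit vs DMSO baseline. Parallel SRB total-protein stain (0.1% SRB after 10% TCA fixation, 560 nm) for cytotoxicity.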

Read-out in test [2]: Interferon-gamma inducible Protein 10 (IP10), CXCL10 (gene 3627)
Briefly: BSK_BE3C_IP10: BioMAP Diversity Plus: BE3C Assay for Interferon-gamma inducible Protein 10 (IP10) Biomarker Activity (AID 2283034). Particulars: primary human bronchial epithelial cells; actives raise or lower the signal. The method, boiled down: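 ELISA readout of IP-10 in BE3C system: primary human bronchial epithelial cells, 24 h post-dosing; bidirectional curve fit vs DMSO baseline.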

Read-out in test [3]: Monokine induced gamma interferon (MIG), CXCL9 (gene 4283)
The experiment in a line: BSK_BE3C_MIG: BioMAP Diversity Plus: BE3C Assay for Monokine induced gamma interferon (MIG) Biomarker Activity (AID 2283035). The following applies: primary human bronchial epithelial cells; actives raise or lower the signal. The method, boiled down: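 hu bronchial epithelial 1° cells, 24 h cpd; MIG by ELISA; bidirectional fit, DMSO = baseline.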

Read-out in test [4]: Transforming growth factor beta 1 (TGFb1), TGFB1 (gene 7040)
The experiment in a line: BSK_BE3C_TGFb1: BioMAP Diversity Plus: BE3C Assay for Transforming growth factor beta 1 (TGFb1) Biomarker Activity (AID 2283036;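 on outcome: TGF-b1 protein level measured by ELISA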). Particulars: primary human bronchial epithelial cells; actives raise or lower the signal. The procedure, abridged:
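Read-out: ELISA for TGF-b1 in primary human bronchial epithelial cultures, 24 h post-dose. Bidirectional curve fitting vs DMSO control; gain or loss of signal both scored.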

Read-out in test [5]: Plasminogen activator inhibitor-1 (PAI1), SERPINE1 (gene 5054)
The experiment in a line: BSK_BE3C_PAI1: BioMAP Diversity Plus: BE3C Assay for Plasminogen activator inhibitor-1 (PAI1) Biomarker Activity (AID 2283037). The following applies: primary human bronchial epithelial cells; actives raise or lower the signal. The procedure, abridged:
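ELISA read-out of PAI-1 from human bronchial epithelial primary cells, 24 h post-dosing; bidirectional curve fit vs DMSO baseline, gain or loss of signal scored.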

Read-out in test [6]: urokinase plasminogen activator (uPA), PLAU (gene 5328)
Briefly: BSK_BE3C_uPA: BioMAP Diversity Plus: BE3C Assay for urokinase plasminogen activator (uPA) Biomarker Activity (AID 2283038).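 On outcome: uPA protein level quantified by ELISA in cell cultures; uPA read one day after compound addition.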 Particulars: primary human bronchial epithelial cells; actives raise or lower the signal. The procedure, abridged: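 Primary human bronchial epithelial cells, uPA measured by ELISA 24 h after dosing. Bidirectional change relative to DMSO; cytotoxicity checked in parallel cultures by sulforhodamine B total-protein staining.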

Read-out in test [7]: Urokinase-type plasminogen activator receptor (uPAR), PLAUR (gene 5329)
Briefly: BSK_BE3C_uPAR: BioMAP Diversity Plus: BE3C Assay for Urokinase-type plasminogen activator receptor (uPAR) Biomarker Activity (AID 2283039).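 On outcome: uPAR protein level measured by ELISA on the cells; cells exposed to compound for one day before measurement.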 Particulars: primary human bronchial epithelial cells; actives raise or lower the signal. The procedure, abridged:
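ELISA readout of uPAR on human lung primary bronchial epithelial cells, 24 h post-dosing. Bidirectional curve fit relative to DMSO vehicle baseline; gain or loss of signal both scored.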

Read-out in test [8]: Interleukin-6 (IL6), IL6 (gene 3569)
The experiment in a line: BSK_CASM3C_IL6: BioMAP Diversity Plus: CASM3C Assay for Interleukin-6 (IL6) Biomarker Activity for (AID 2283040). The following applies: primary human coronary artery smooth muscle cells; actives raise or lower the signal.

Read-out in test [9]: Tissue plasminogen activator (tPA), PLAT (gene 5327)
Briefly: BSK_BE3C_tPA: BioMAP Diversity Plus: BE3C Assay for Tissue plasminogen activator (tPA) Biomarker Activity (AID 2283041).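 On outcome: tPA level quantified by ELISA one day after compound addition.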 Particulars: primary human bronchial epithelial cells; actives raise or lower the signal. The method, boiled down: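 ELISA read-out of tPA on human primary bronchial epithelial cells, 24 h post-dosing; bidirectional fit vs DMSO negative control/baseline.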

Read-out in test [10]: Interleukin-8 (IL8), CXCL8 (gene 3576)
Briefly: BSK_CASM3C_IL8: BioMAP Diversity Plus: CASM3C Assay for Interleukin-8 (IL8) Biomarker Activity (AID 2283042).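 Further: IL-8 protein level quantified by ELISA.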 Particulars: primary human coronary artery smooth muscle cells; actives raise or lower the signal.

Consider `CC(C)CC(C)O` (stereo not given), for which the result in test [1], in test [2], in test [3], in [4], in test [5] and in test [6] was inactive. The outcome in test [7], in test [8], in test [9] and in [10] was inactive.

With `CC1(C)C(=O)N(Cl)C(=O)N1Cl`, the outcome in [1], in [2], in test [3], in test [4], in test [5] and in [6] was inactive. Besides, the result in [7], in [8], in [9] and in [10] was inactive.

As for `Cc1cccc(O)c1C`, the result in test [1], in test [2], in test [3], in test [4], in [5] and in test [6] was inactive. In addition, the result in [7], in [8], in [9] and in test [10] was inactive.

`O=C(O)c1ccc2c(c1)nc(C(=O)NC1CCN(C3CC3)CC1)n2Cc1cc(-c2ccc(Cl)s2)on1`: the result in test [1], in test [2], in test [3], in [4], in [5] and in test [6] was inactive. In addition, the result in [7], in test [8], in [9] and in test [10] was inactive.

On to `C=CCc1cc(S(=O)(=O)c2ccc(O)c(CC=C)c2)ccc1O`, for which the half-maximal activity concentration (AC50) was 32.3 µM (active) in test [1]; 13.4 µM (active) in [2]; 29.8 µM (active) in [3]; 10.5 µM (active) in [4]; 10.8 µM (active) in [5]; 23.5 µM (active) in test [6]. In addition, the AC50 was 15.4 µM (active) in [7], 7.78 µM (active) in test [9] and 17.6 µM (active) in test [10]. Further, the result in [8] was inactive.

As to `O=C(O)[C@H](O)[C@@H](O)C(=O)O`, the outcome in test [1], in test [2], in test [3], in test [4], in test [5] and in [6] was inactive. The outcome in [7], in test [8], in test [9] and in test [10] was inactive.

Consider `Cn1cc[nH]c1=S`, for which the result in [1], in test [2], in test [3], in test [4], in test [5] and in test [6] was inactive. Also, the result in test [7], in test [8], in [9] and in test [10] was inactive.

As to `OC[C@H]1O[C@@](CO)(O[C@H]2O[C@H](CO)[C@@H](O)[C@H](O)[C@H]2O)[C@@H](O)[C@@H]1O`, the result in test [1], in [2], in [3], in test [4], in test [5] and in [6] was inactive. The outcome in [7], in test [8], in test [9] and in test [10] was inactive.

With `c1ccc(C(O[C@@H]2CCCN(CCc3ccc4c(c3)OCO4)C2)c2ccccc2)cc1`, the AC50 in test [1] is 26.9 µM (active). Also, the result in test [2], in test [3], in [4], in [5], in test [6] and in test [7] was inactive. Also, the result in test [8], in test [9] and in test [10] was inactive.

With `NC(N)=O`, the outcome in [1], in [2], in [3], in [4], in [5] and in test [6] was inactive. In addition, the outcome in test [7], in test [8], in test [9] and in [10] was inactive.

For `C=CN1CCCC1=O`, the outcome in [1], in test [2], in test [3], in [4], in test [5] and in test [6] was inactive. Further, the outcome in test [7], in test [8], in [9] and in [10] was inactive.

`c1ccc2cc3ccccc3cc2c1`: the result in test [1], in test [2], in test [3], in test [4], in test [5] and in test [6] was inactive. Also, the outcome in test [7], in test [8], in [9] and in [10] was inactive.

As to `OCC(CO)(CO)CO`, the result in test [1], in [2], in test [3], in test [4], in test [5] and in [6] was inactive. In addition, the result in [7], in test [8], in test [9] and in test [10] was inactive.

In the case of `CNC(C)=O`, the result in [1], in test [2], in test [3], in test [4], in [5] and in test [6] was inactive. Moreover, the outcome in [7], in test [8], in [9] and in [10] was inactive.

Turning to `NNC(=O)c1ccncc1`, the outcome in test [1], in test [2], in test [3], in test [4], in test [5] and in test [6] was inactive. Besides, the result in test [7], in test [8], in test [9] and in test [10] was inactive.

As to `CCN(CC)C(=S)SSC(=S)N(CC)CC`, the AC50 in [1] was 32.4 µM (active); in [2], 25.5 µM (active); in test [3], 32.3 µM (active); in test [4] it was 17.9 µM (active); in test [5], 27.9 µM (active); in test [6], 18.7 µM (active). In addition, the half-maximal activity concentration (AC50) in test [7] is 22.6 µM (active); in test [9] it was 7.46 µM (active); in test [10], 20 µM (active). The outcome in test [8] was inactive.

For `CCCCCCCC/C=C\CCCCCCCC(=O)OC[C@@H](O)[C@H]1OC[C@H](O)[C@H]1O`, the result in test [1], in [2], in [3], in [4], in test [5] and in test [6] was inactive. Further, the result in test [7], in test [8], in test [9] and in [10] was inactive.

For `CCCCOC(=O)c1ccccc1`, the outcome in [1], in test [2], in [3], in test [4], in test [5] and in [6] was inactive. Further, the outcome in [7], in test [8], in test [9] and in [10] was inactive.

`COS(C)(=O)=O`: the outcome in [1], in [2], in test [3], in test [4], in test [5] and in [6] was inactive. The outcome in [7], in test [8], in test [9] and in [10] was inactive.

In the case of `OCCNCCO`, the result in test [1], in test [2], in test [3], in test [4], in test [5] and in test [6] was inactive. For the same compound, the result in [7], in test [8], in test [9] and in [10] was inactive.

Values taken from PubChem BioAssay (EPA / NIEHS).
